The record followed here is PubChem BioAssay (NCATS).

Calls of active or inactive are those of the source. Where a call stands in place of a potency, no number is given. The call rests on the fitted dose curve; in most records, active means well fitted activation curve with a large enough effect; inconclusive means small, poorly fitted or top-dose-only effect; inactive means flat fitted curve, though single readings scatter.
Potency means the concentration at half of the fitted maximal effect.

A short description of this experiment: Confirmation and Secondary Assay for Modulators of Hemoglobin Beta Chain Splicing at IVS2 705 locus (AID 930). Particulars: HeLa EGFP-705 splicing reporter, GFP fluorescence, 48 h; series mostly up to 46.1 µM. From the text: NIH Chemical Genomics Center [NCGC] NIH Molecular Libraries Screening Centers Network [MLSCN] MLSCN Grant: 1 X01 MH080684-01 PI Name: Dr. Ryszard Kole NCGC Assay Overview: Modulation of Alternative Splicing as Therapy Abnormal splicing is associated with a number of diseases, including cancer and genetic diseases such as cystic fibrosis, muscular dystrophy and beta-thalassemia. Alteration of disease associated splicing patterns provides a promising target for treatment. […] Mutations in the second intron of the b-globin gene at positions 654 or 705 are clinically relevant and cause mis-splicing which results in an out of frame gene product. […] EGFP-705 HeLa Cells as screen system. HeLa cell lines were stably transfected with a construct in which the EGFP (enhanced green fluorescent protein) cDNA was interrupted by the second intron of the beta-globin gene (IVS2-705). The ISV2 intron contains mutations which cause mis-splicing of EGFP and premature termination of EGFP which results in a nonfluorescent protein product. […] Expression of the transgene was driven by the CMV promoter. We concluded that a low molecular weight compound, which restored correct splicing of intron 2 would also generate functional EGFP protein, resulting in a fluorescent signal. Thus, the HeLa cells that express the EGFP-705 construct can be used for validation of splice site specificity of compounds identified in primary screening of the ISV2 654 construct.
NCGC Assay Protocol Summary: Confirmatory Screening. Freshly thawed HeLa EGFP-705 cells were seeded in 5 ul of optimem media (Invitrogen) containing 2 % fetal calf serum (Hyclone) and 1x penicillin/streptomycin (Invitrogen) at a concentration of 500 cells per well in 1536-well plates. Cells were incubated overnight at 37C in 5% CO2. The next day, cells were treated with DMSO, 500 nM antisense ISV2 654 PNA control oligo, or library compound and allowed to grow at 37C in 5% CO2 for 2 days. The PNA oligo blocked the mutation site in the intron and allowed proper (wild type) splicing to occur, resulting in full length EGFP expression and also allowed for optimization of the assay parameters. Plates were read in the Acumen Explorer (TTP Labtech) using 488 nm laser excitation and 500-520 nm emission PMT filter in a 1 x 8 uM capture mode. Fluorescnet objects ranging in size from 5 to 250 uM were measured and the total peak GFP intensity for each well was used for data analysis. Keywords: Thalassemia, beta-thalassemia, beta-globin, EGFP, ISV2 654, ISV2 705, SSO, PNA, antisense, splicing, MLSMR, MLSCN, NIH Roadmap, qHTS, NCGC
`C=CCc1ccc2c(c1)OCO2`: the Potency entry was “inactive”. For `CC(C)Nc1nc(Cl)nc(NC(C)C)n1`, the Potency result is “inactive”.

For `CNC(=O)O/N=C/C(C)(C)SC`, the Potency entry is “inactive”.

With `CNC(C)[C@H](O)c1ccccc1` (stereo not given in full), the Potency result is “inactive”. To `CNC(=O)CSP(=S)(OC)OC` belongs “inactive”; to `O=C1C(Cl)=C(Cl)C(=O)C(Cl)=C1Cl`, “inactive”; to `O=c1cccc2n1CC1CC2CN2CCCCC12` (stereo not given), “inactive”.

In the case of `COC(=O)COc1cc(Cl)c(Cl)cc1Cl`, the Potency result is “inactive”. In the case of `CC1(C)C(O)CC(O)[C@]2(C)C1CC(=O)[C@]1(C)C2CC[C@@]2(C)C(c3ccoc3)OC(=O)C3OC321` (stereo not given in full), the Potency entry was “inactive”. For the molecule `COc1cc(C2c3cc4c(c(O)c3CC3COC(=O)C32)OCO4)cc(OC)c1OC` (stereo not given), the Potency entry was “inactive”. For the molecule `C[C@@]12CCC(=O)C[C@@H]1CC[C@@H]1[C@@H]2CC[C@]2(C)C(=O)CC[C@@H]12`, the Potency result was “inactive”. For the molecule `C=C1C2CC[C@@]3(C)C(c4ccoc4)OC(=O)C[C@@]13OC1CC(=O)C(C)(C)C(C(OC(C)=O)C(=O)OC)[C@@]12C` (stereo not given in full), the Potency result was “inactive”. Take `CC1(C)C(=O)C=C[C@@]2(C)C1CC(O)[C@]1(C)C2CC[C@@]2(C)C(c3ccoc3)OC(=O)C3O[C@]312` (stereo not given in full): the Potency entry is “inactive”. Turning to `COC1C(O)C(OC2CC[C@]3(C=O)C4C(OC(C)=O)C[C@@]5(C)C(C6=CC(=O)OC6)CC[C@]5(O)C4CC[C@]3(O)C2)OC(C)C1OC(C)=O` (stereo not given in full), the Potency result was “inactive”. In the case of `CCOC(=O)C1C(C=C(C)C)C1(C)C` (stereo not given), the Potency entry is “inactive”.

Consider `CC(C)(C#N)O[C@H]1OC(CO)C(O)C(O)C1O` (stereo not given in full), for which the Potency result is “inactive”. Take `CNC(=O)N(C)c1nnc(C(C)(C)C)s1`: the Potency result was “inactive”.

Consider `COP(=S)(OC)Oc1ccc([N+](=O)[O-])cc1`, for which the Potency result is “inactive”. With `CCC12C=CCN3CCC4(c5ccc(OC)cc5N(C)C4[C@@](O)(C(=O)OC)C1OC(C)=O)C32` (stereo not given in full), the Potency entry is “inactive”.

Take `O=C(CC[N+](=O)[O-])OCC1OC(O)C(OC(=O)CC[N+](=O)[O-])[C@@H](OC(=O)CC[N+](=O)[O-])C1OC(=O)CC[N+](=O)[O-]` (stereo not given in full): the Potency entry was “inactive”. As for `Cc1ccccc1-c1cncnc1NCCc1cnc[nH]1`, the Potency result is “inactive”. To `O=C(O)c1nn(Cc2ccc(Cl)c(Cl)c2)c2ccccc12` belongs “inactive”; to `COC1C(O)C(C)O[C@H](OC2CC[C@@]3(C=O)C4CC[C@]5(C)C(C6=CC(=O)OC6)CC[C@@]5(O)C4CC[C@@H]3C2)C1O` (stereo not given in full), “inactive”; to `C/C=C(\C)C(=O)OC1CC(OC(C)=O)[C@@]2(C(=O)OC)COC3C2[C@@]12CO[C@](O)(C(=O)OC)C2[C@](C)(C12OC1(C)C1CC2OC2OC=C[C@]21O)C3O` (stereo not given in full), “inactive”. As to `C[C@@]12CCC(Cl)C[C@H]1CCC1C2CC[C@]2(C)C(=O)CCC12` (stereo not given in full), the Potency result was “inactive”. For `O=C(O)COc1ccc(Cl)cc1Cl`, the Potency entry was “inactive”.

As to `COc1ccc(/C=C/c2cc(O)cc(O)c2)cc1`, the Potency result is “inactive”. The result for `CC(=O)CC1CCCCN1` (stereo not given) reads “inactive”; that for `CC1OC(O[C@@H]2C(O)CC(O[C@@H]3C(O)C[C@@H](OC4CC[C@]5(C)[C@H](CC[C@H]6[C@@H]5CC[C@]5(C)C(C7=CC(=O)OC7)C(O)C[C@@]65O)C4)OC3C)OC2C)CC(O)C1O` (stereo not given in full), 1000 nM (active); that for `O=C1CC2OCC=C3CN4CC[C@@]56c7ccccc7N1C5C2C3CC46` (stereo not given in full), “inactive”. Consider `CC(C)c1cc2c(c(O)c1O)[C@]1(C(=O)O)CCCC(C)(C)C1CC2` (stereo not given in full), for which the Potency result was “inactive”. For `CC1CC(O)[C@]2(O)[C@]13CC(=O)OC[C@@]2(C)[C@@](C)(O)C(=O)C3` (stereo not given in full), the Potency result is “inactive”. With `CC(C)(O)C1C2OC(=O)C1[C@]1(O)CC3O[C@@]34C(=O)OC2[C@@]14C` (stereo not given in full), the Potency result was “inactive”. For `CC1C(=O)OC2C1CC[C@@]1(C)C=CC(=O)[C@@]3(C)O[C@@]213` (stereo not given in full), the Potency entry was “inactive”.

Regarding `CNC(C)C(O)c1ccccc1` (stereo not given), the Potency result is “inactive”. The result for `OCC1CCCN2CCCCC12` (stereo not given) reads “inactive”; that for `COP(N)(=O)SC` (stereo not given), “inactive”; that for `COc1cc2c(cc1O)CCNC2C` (stereo not given), “inactive”.

As to `CC1=C2C3OC(=O)C(C)C3CC[C@@]2(C)C=CC1=O` (stereo not given in full), the Potency entry was “inactive”. The result for `CNC(Cc1c[nH]c2ccccc12)C(=O)O` (stereo not given) reads “inactive”.
